96 compounds from PubChem BioAssay AID488975 (Johns Hopkins Ion Channel Center, 2010) can be followed below.

Molecules are shown by their SMILES. Hit rate of the full screen: of about 310,000 compounds, about 2,600 (0.84%) were called active. The sample holds actives, similar compounds and a random draw of the others, so the mix is not that of the screen.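 How the source made its calls: active means B-score over 3 SD under the library average, and starting fluorescence ratio not unusually high; inactive means the rest.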

For this experiment, the target named is High affinity choline transporter 1 (Homo sapiens) (UniProt Q9GZV3). Nature of the experiment: inhibitors of human choline transporter CHT (AID 488975).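 On B-score: choline stimulus applied at its EC90 after an EC20 pre-addition; B-score computed on integrated fluorescence ratio after choline addition.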 To be noted: CHT-expressing cells, membrane potential dye, choline response, at 10 µM; stronger effect = lower value.
High affinity choline transporter 1 (Homo sapiens), sequence (Q9GZV3 whole entry, looked up): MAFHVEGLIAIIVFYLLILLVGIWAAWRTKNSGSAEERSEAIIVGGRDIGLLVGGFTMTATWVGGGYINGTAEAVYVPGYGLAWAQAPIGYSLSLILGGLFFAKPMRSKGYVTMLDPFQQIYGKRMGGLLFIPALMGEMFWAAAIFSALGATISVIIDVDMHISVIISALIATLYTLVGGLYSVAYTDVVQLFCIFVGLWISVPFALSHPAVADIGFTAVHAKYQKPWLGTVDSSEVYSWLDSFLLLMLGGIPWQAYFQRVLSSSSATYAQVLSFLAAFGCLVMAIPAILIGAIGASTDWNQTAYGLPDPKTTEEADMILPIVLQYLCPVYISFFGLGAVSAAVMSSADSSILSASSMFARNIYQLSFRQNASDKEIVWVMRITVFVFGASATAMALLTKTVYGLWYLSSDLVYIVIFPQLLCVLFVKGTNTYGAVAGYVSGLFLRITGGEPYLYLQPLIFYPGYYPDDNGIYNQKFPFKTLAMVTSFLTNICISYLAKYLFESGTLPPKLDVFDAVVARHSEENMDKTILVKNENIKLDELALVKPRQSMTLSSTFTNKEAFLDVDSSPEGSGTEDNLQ
Regarding `COc1ccc(CCNC(=O)C(=O)NCC2OCCN2S(=O)(=O)c2cccs2)cc1OC` (stereo unspecified), the B-score entry was “inactive”. Take `COc1ccc(N2C(=O)CNC2=S)cc1`: the B-score was -7.99 (active). `N#CCCN(CCC#N)c1nnc(-c2ccccc2)s1`: the B-score result is “inactive”. For the compound `CCC(C)NC(=O)c1ccc(N2CCC3(CC2)OCCO3)c([N+](=O)[O-])c1` (stereo unspecified), the B-score entry is “inactive”. For `CCn1c(SCCC(C)C)nnc1-c1c[nH]c2ccccc12`, the B-score was -5.53 (active).

`O=C(c1cccs1)C1C(c2ccc(Br)cc2)NC(=S)NC1(O)C(F)(F)F` (stereo unspecified): the B-score was -8.32 (active). The entry for `CS(=O)(=O)N1CCC(C(=O)N2CCN(c3ccccc3)CC2)CC1` is “inactive”; for `Cc1cc(C)c(S(=O)(=O)n2cc(C(C)C(N)C(=O)O)c3ccccc32)c(C)c1` (stereo unspecified) it is “inactive”. For the compound `COc1ccc2oc(C(=O)OCC(=O)N(CC(C)C)c3c(N)n(Cc4ccccc4)c(=O)[nH]c3=O)c(C)c2c1`, the B-score entry is “inactive”.

Consider `CC(=O)Nc1nc2c(s1)C(=O)NCC(C)(C)C2`, for which the B-score is -5.07 (active). Regarding `COc1ccc([C@@H]2[C@@H]3C(=O)N(C(C)(C)C)C(=O)[C@@H]3[C@]3(Cc4ccccc4)C(=O)N(c4cccc(Br)c4)C(=O)N23)cc1`, the B-score result is “inactive”. Consider `CNC(=O)c1ccc2nc(NC(C)=O)sc2c1`, for which the B-score result is “inactive”. The entry for `CC(=O)Nc1ccc(C(=O)Nc2cccc(S(=O)(=O)NC3=NCCC3)c2)cc1` is “inactive”; for `COc1ccc(CNC(=O)c2ccc3oc(C(C)C)nc3c2)cc1` it is “inactive”.

Consider `COc1cc(NC(=O)CSC(=S)N2CCCC2)c(OC)cc1Cl`, for which the B-score entry was “inactive”. Consider `COc1ccc(C(=O)NC(=S)NNC(=O)c2c(-c3ccccc3)noc2C)cc1`, for which the B-score result was “inactive”.

As for `CC1(c2ccccc2)NC(=O)N(CC(=O)Nc2cc(Cl)ccc2N2CCOCC2)C1=O` (stereo unspecified), the B-score result is “inactive”.

As for `O=C(Nc1ccc(C(=O)N2CCOCC2)cc1)Nc1cccc(C(F)(F)F)c1`, the B-score result was “inactive”. Consider `O=C(NNC(=O)c1ccc(Cl)cc1Cl)c1cccs1`, for which the B-score entry is “inactive”. On to `COc1cccc(N2CC(NS(=O)(=O)c3ccc(Cl)cc3)CC2=O)c1` (stereo unspecified), for which the B-score entry was “inactive”. On to `O=C(Cn1ncc2c3ccccc3n(Cc3ccccc3)c2c1=O)NCCCN1CCOCC1`, for which the B-score is -8.06 (active). Take `O=C(Cc1ccc(S(=O)(=O)N2CCOCC2)s1)N1CCN(c2ccc(C(F)(F)F)cc2[N+](=O)[O-])CC1`: the B-score result was “inactive”. On to `O=C(O)/C=C/c1cn(-c2ccccc2)nc1-c1cccs1`, for which the B-score result was “inactive”. Regarding `CCOc1ccc(NS(=O)(=O)c2ccc(C(=O)NCC(c3ccccc3OC)N3CCCC3)cc2)cc1` (stereo unspecified), the B-score entry was “inactive”. Take `O=C(/C=C/c1ccc([N+](=O)[O-])o1)NNC(=O)c1ccc(F)cc1`: the B-score entry is “inactive”. Take `CN(C)Cc1c(C(=O)N/N=C/c2ccccc2OCc2ccc(F)cc2)nnn1-c1nonc1N`: the B-score result is “inactive”. For the compound `CC(=O)N1CCN(C(=O)c2cc(-c3ccc(C)o3)nc3ccccc23)CC1`, the B-score entry is “inactive”. Regarding `CCOC(=O)N1CCN(C(=O)c2ccccc2SCC(=O)NCC2CCCCC2)CC1`, the B-score result is “inactive”.

`[O-][n+]1ccc(OCc2ccccc2)cc1`: the B-score entry is “inactive”. Take `Cn1cccc1C(=O)NNC(=O)COc1ccc(Br)cc1`: the B-score result is “inactive”. Consider `CC1CCCCN1CCCNC(=O)Cn1ncc2c([nH]c3ccccc32)c1=O` (stereo unspecified), for which the B-score result was “inactive”. `O=S(=O)(c1cccc(-c2nnc(SC(F)F)n2-c2ccccc2)c1)N1CCCCC1`: the B-score is -6.54 (active). As to `Cc1ccc(S(=O)(=O)/N=C(/NC(=S)Nc2c(C)n(C)n(-c3ccccc3)c2=O)c2ccccc2)cc1`, the B-score was -6.35 (active). Consider `O=C(CCCn1c(SCC(=O)c2ccccc2)nc2ccccc2c1=O)NCC1CCCO1` (stereo unspecified), for which the B-score entry was “inactive”. Take `C/C(=N\NC(=S)NCc1ccccc1)c1ccc(Cl)cc1`: the B-score entry was “inactive”. Regarding `CN1CCCN(S(=O)(=O)c2ccc3c(c2)OCCO3)CC1`, the B-score result is “inactive”. `CCC(C)Sc1nnc(-c2c[nH]c3ccccc23)n1CCOC` (stereo unspecified): the B-score result was “inactive”.

Turning to `COc1cnn(-c2ccc([N+](=O)[O-])cc2)c(=O)c1Cl`, the B-score result was “inactive”.

`O=C(/C=C/c1cn(-c2ccccc2)nc1-c1ccc2c(c1)OCCO2)NCCCN1CCOCC1`: the B-score was -5.76 (active). `CCCn1c(=S)[nH]c2ccc(C(F)(F)F)cc21`: the B-score result is “inactive”. `CC(C)(C)S(=O)(=O)c1ccccc1-c1noc(-c2ccccc2)c1C(N)=O`: the B-score entry is “inactive”. `COC(=O)[C@@]12CCCN1[C@H](c1ccc(-c3ccc(F)cc3)c(OC)c1)[C@H]1C(=O)N(C)C(=O)[C@H]12`: the B-score result is “inactive”. On to `O=c1c(Cl)c(NC2CC2)cnn1-c1ccccc1`, for which the B-score entry is “inactive”. The entry for `COc1ccc(Cl)cc1NC(=O)CN(C)C(=O)c1cc2ccccc2cc1OC` is “inactive”. The entry for `Cc1ccc(Cc2nnc(SCC(=O)Nc3ccccc3C)[nH]c2=O)cc1` is “inactive”; for `O=C(NCCc1ccc2c(c1)OCCO2)c1cc2ccccc2o1` it is -5.1 (active); for `CCCC[C@@H]1CN=C(N)N1CCc1cccc(F)c1` it is “inactive”. Turning to `CCOC(=O)N1CCN(S(=O)(=O)c2ccc(OC)cc2)CC1`, the B-score entry was “inactive”. Turning to `O=C(O)c1ccc(/C=C2\SC(=S)N(NC(=O)c3ccc(Br)cc3)C2=O)cc1`, the B-score is -5.15 (active). For the compound `CCN(CC)c1ccc(/C=N/NC(=O)CNC(=O)c2cccnc2)cc1`, the B-score entry is “inactive”. In the case of `COc1ccc2oc(C(=O)N(CC(C)C)C3CCS(=O)(=O)C3)c(C)c2c1` (stereo unspecified) it was “inactive”; in that of `CCN(CC)Cc1c(C(=O)N/N=C/c2cccc(OCc3ccc(F)cc3)c2)nnn1-c1nonc1N`, -5.26 (active). Take `Cc1ccc(S(=O)(=O)N2CCN(C(=O)Cc3sc(C)nc3-c3ccc(F)cc3)CC2)c(C)c1`: the B-score result was “inactive”. Consider `Cc1sc2ncnc(N3CCC(C(=O)NNC(=O)c4ccc(F)cc4)CC3)c2c1C`, for which the B-score entry was “inactive”. In the case of `Brc1cnc2ccccc2c1N1CCCCC1` it was “inactive”; in that of `COc1ccc(S(=O)(=O)N(CC(=O)N/N=C/c2ccc(C(=O)O)cc2)Cc2ccccc2)cc1OC`, “inactive”. Regarding `CNC(=O)NC(=O)C(C)N1CCN(C/C=C/c2ccccc2)CC1` (stereo unspecified), the B-score was -6.91 (active). In the case of `Cc1ccc(C(=O)N/C(=C/C=C/c2ccccc2)C(=O)NCc2ccco2)cc1`, the B-score is -7.21 (active). `O=C(NC1CCCCC1)c1ccc(-c2ccc(Cl)cc2)o1`: the B-score entry is “inactive”.

For the compound `O=C(c1ccc(F)c(S(=O)(=O)N2CCOCC2)c1)N(CCc1ccccc1)Cc1ccccc1`, the B-score result was “inactive”. For `Cc1ccc(S(=O)(=O)N2CCCCC2)cc1C(=O)N(C)CC(=O)Nc1cccc(F)c1`, the B-score result was “inactive”. On to `O=C(CN1C(=O)CSc2ncccc21)N1CCOCC1`, for which the B-score result is “inactive”. Take `CCN(CC)c1ccc(/C=N/NC(=O)c2cnccn2)c(O)c1`: the B-score is -5.95 (active). The entry for `Cc1ccc([N+](=O)[O-])cc1S(=O)(=O)N1CCCN(C)CC1` is “inactive”; for `C/C(=N\NC(N)=S)c1ccncc1` it is “inactive”; for `CC(C)CN(C(=O)COC(=O)c1ccc2ccccc2c1)c1c(N)n(Cc2ccccc2)c(=O)[nH]c1=O` it is “inactive”. In the case of `Cn1nnc(NC(=O)CSc2ncn[nH]2)n1` it was “inactive”. The entry for `O=S(=O)(c1cccc(-c2nnc3n2CCCCC3)c1)N1CCOCC1` is “inactive”; for `Cc1cccc(C)c1NC(=O)c1ccc(CN2CCc3ccccc3C2)cc1` it is -5.84 (active). Regarding `O=C(Nc1ccccc1-c1nc2ccccc2[nH]c1=O)c1cccs1`, the B-score entry was “inactive”. In the case of `CCC(=O)Nc1nnc(S(=O)(=O)N2CCCc3ccccc32)s1` it was “inactive”; in that of `COc1ccc(Cc2nnc(SCC(=O)Nc3ccc(C)c(Cl)c3)[nH]c2=O)cc1`, “inactive”; in that of `Cc1cc(C)n(-c2ccc(Cl)c(C(=O)O)n2)n1`, “inactive”. With `CCCc1cc(=O)[nH]c(SCC(=O)c2c(N)n(CC(C)C)c(=O)n(C)c2=O)n1`, the B-score entry was “inactive”. The figure for `CCS(=O)(=O)C1=NSC2=NC(=O)/C(=C\c3ccc(OS(=O)(=O)c4ccccc4)cc3)C(=N)N21` is -7.46 (active). In the case of `CCN(C(=O)CSc1ncn[nH]1)c1cccc2ccccc12` it was “inactive”; in that of `COC(=O)[C@]1(C)N[C@H](c2ccc(-c3ccc(Cl)c(Cl)c3)cc2)[C@@H]2C(=O)N(C)C(=O)[C@@H]21`, “inactive”; in that of `O=C(OCCOCn1cc(Br)c(=O)[nH]c1=O)c1ccccc1`, “inactive”. As for `CCN1C(=O)[C@@H]2[C@@H](c3ccc(-c4ccc(OC)cc4)c(OC)c3)N3CCC[C@@]3(C(=O)OC)[C@@H]2C1=O`, the B-score entry was “inactive”.

As to `Cc1cccnc1NC(=O)c1cccc(S(=O)(=O)N2CCN(c3ccc(F)cc3)CC2)c1`, the B-score is -6.97 (active). `Cn1c(=N)n(CC(O)c2cccs2)c2ccccc21` (stereo unspecified): the B-score entry is “inactive”.

For `O=S(=O)(O)Oc1c[nH]c2ccccc12`, the B-score result was “inactive”. As for `Cc1ccc2nc(Nc3ccccc3)cc(C)c2c1`, the B-score was -8.75 (active). Take `CCN(C(=O)COC(=O)C1CCN(S(=O)(=O)c2ccc(C)c(C)c2)CC1)C1CCS(=O)(=O)C1` (stereo unspecified): the B-score entry is “inactive”. `COc1ccc(C(CNC(=O)c2cccc(S(=O)(=O)Nc3ccccc3Cl)c2)N2CCOCC2)cc1` (stereo unspecified): the B-score result is “inactive”. As for `Cc1ccccc1N1CC(C(=O)Nc2ccc(S(=O)(=O)N3CCCC3)cc2)CC1=O` (stereo unspecified), the B-score entry is “inactive”. For the compound `COc1ccc(C(=O)NNC(=S)NC(=O)c2ccccc2)cc1`, the B-score was -5.26 (active). For the compound `Cc1cccc(CSc2nnc(Cn3c(=O)sc4ccccc43)n2C)c1`, the B-score entry was “inactive”. In the case of `Nc1nc(NCC(=O)O)nc(N2CCCCCC2)c1[N+](=O)[O-]` it was “inactive”; in that of `CC(=O)C1C(c2ccc(Cl)cc2)NC(=O)NC1(O)C(F)(F)F` (stereo unspecified), “inactive”; in that of `Cc1cc(C)n(-c2cc(Oc3ccccc3)ncn2)n1`, “inactive”. Regarding `Cc1ccc(NC(=O)COc2coc(CN3CCc4ccccc4C3)cc2=O)cc1Cl`, the B-score result is “inactive”. For the compound `CCC(C)NC(=O)Cn1nc(C(F)(F)F)c2c1CCC2` (stereo unspecified), the B-score entry is “inactive”.

With `COc1ccc(C(=O)OCC(=O)c2ccc(Cl)s2)c(OC)c1OC`, the B-score entry is “inactive”.

Turning to `CCN(C(=O)CSc1ncnc2c1cnn2-c1ccccc1)C1CCS(=O)(=O)C1` (stereo unspecified), the B-score entry was “inactive”.

For `CC(C)CN(C(=O)c1ccc2c(c1)OCO2)C1CCS(=O)(=O)C1` (stereo unspecified), the B-score entry is “inactive”.
